# Source: PubChem BioAssay (National Center for Advancing Translational Sciences (NCATS))
# Compounds with a hit are over-represented: about 19% of the library has one in this group of screens.
# DT40 TDP1 no CPT – qHTS for Inhibitors of human tyrosyl-DNA phosphodiesterase 1 (TDP1): qHTS in cells in absence of CPT. DT40 Tdp1-/- hTDP1 cells, no CPT, ATP luminescence, 48 h. AID 686978, 2013. actives 15% (n = 420,000). Potency, µM (doses to about 46.2 µM), inactives show top-dose activity change, negative = growth inhibition, most hits filed as inhibitors; further: potency means the concentration at half of the fitted maximal effect; nearly all actives have a fitted effect of over 55% in size
#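 Readout: luminescence from CellTiter-Glo after 30 min in the dark at RT. Cells: DT40 Tdp1-/- with stable hTDP1, 400/well. Exposure: compounds alone, ≥48 hr, 37 °C.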
# TDP1 cell CPT – growth inhibition of DT40 Tdp1-/-;hTDP1 cells with camptothecin (screen for TDP1 inhibitors). chicken DT40 Tdp1-/-;hTDP1 cells + 20 nM CPT, ATP luminescence, 48 h. Potency, µM (doses to about 46.2 µM), for inactives: top-dose activity change, negative = growth inhibition, usual class: inhibitors. actives 12% (n = 420,000). AID 686979; further: potency means the concentration at half of the fitted maximal effect; nearly all actives have a fitted effect of over 55% in size
#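 Chicken DT40 Tdp1-/- cells complemented with human TDP1, 400 cells/well, exposed to compounds plus 20 nM camptothecin for at least 48 h at 37 C; viability read as ATP content by CellTiter-Glo luminescence.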
# HT1080-NT tox – kills 2HG-producing HT-1080-NT fibrosarcoma cells. actives 1.6% (n = 360,000). Potency, µM (series often up to 46.1 µM), without a hit: top-dose activity, negative = less viability, usual class: cytotoxic. HT-1080-NT fibrosarcoma viability, CellTiter-Glo ATP luminescence, 48 h;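 further: NT is the 2HG producing partner of a matched IDH1 knockdown line; potency means the concentration at half of the fitted maximal effect; 0% = DMSO-treated cells and -100% = media-only wells without cells; nearly all actives have a fitted effect of over 55% in size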
#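 Toxicity toward the 2HG-producing NT line was scored as %Activity, normalised to DMSO and no-cell wells, from CellTiter-Glo luminescence after 48 hours' treatment.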
# HT1080 IDH1KD tx – kills HT-1080 cells with IDH1 knockdown. HT-1080 IDH1 knockdown viability, ATP luminescence, 48 h. Potency, µM (doses to about 46.1 µM), without a hit: at the highest dose activity, negative = toxicity, actives largely listed as cytotoxic. actives 2% (n = 360,000). AID 686971;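 further: potency means the concentration at half of the fitted maximal effect; 0% = DMSO wells and -100% = cell-free medium wells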
#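 Assay cells: HT-1080 with IDH1 knockdown, 750 per well, RPMI/5% FBS. Exposure: 48 h at 37 °C following 2 h pre-incubation. Read: CellTiter-Glo luminescence; fitted concentration-response, curve class assigned.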
# IL1B secr inh – inhibitors of inflammasome signaling (IL-1 beta secretion). actives 4.7% (n = 360,000). THP-1 LPS/ATP IL-1B secretion, AlphaLISA, 16 h; stronger effect = lower value. activity change, % at 57.5 µM; in the data active means activity change below about -50%; inconclusive means mostly about -30% to -49%
#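 Secreted IL-1B measured by AlphaLISA bead assay after 16 h compound exposure of THP-1 cells; compounds (final up to 57.5 uM) added 1 h before LPS (250 ng/mL) and ATP (1.25 mM) stimulation; lower signal means less secretion.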
# ELG1 repair inh – inhibitors of ELG1-dependent DNA repair in HEK293T cells. HEK293T ELG1-luciferase reporter, luminescence, 16 h; DNA damage induced by 5-fluorouridine. Potency, µM (titrated, usually from 46.1 µM), for the others: at the highest dose activity change, negative = inhibition, actives largely listed as inhibitors. actives 2.3% (n = 330,000). AID 504467; further: potency means the concentration at half of the fitted maximal effect; nearly all actives have a fitted effect of over 55% in size
#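 In this reporter screen, reduction of luminescence relative to DMSO vehicle indicated activity. Compounds and 5-fluorouridine were added together to 2,000 cells per well, incubated for 16 hr at 37 °C, then developed with ONE-Glo.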
# Numbers without * were called inactive; i = inactive; ? = inconclusive; · = no result shown. Unless noted, the call rests on the fitted dose curve; in most records, active means well fitted curve in the direction sought with a large enough effect; inconclusive means small, poorly fitted or top-dose-only effect, or another doubt; inactive means no such curve, though single readings can be large; an effect the other way counts as inactive or inconclusive. Unless noted, on the % scale 0 is the no-effect control and ±100 the full control effect.
SMILES,DT40 TDP1 no CPT,TDP1 cell CPT,HT1080-NT tox,HT1080 IDH1KD tx,IL1B secr inh,ELG1 repair inh
CC(C)Oc1ccc(CNC(=O)c2cnc3sc(N4CCCCCC4)nn3c2=O)cc1,-20%,-13%,·,·,·,·
Cc1csc(SCC(=O)NC(=O)NCCC(C)C)n1,3%,5%,1%,-10%,14,1%
CC1=C(C(=O)OCc2ccccc2)C(c2ccc(N(C)C)cc2)NC(=O)N1 (stereo not given),-23%,-23%,-19%,-8%,-60*,-8%
Cn1c(-c2ccccc2)c(C(=O)CC#N)c2ccccc21,?,?,-1%,5%,7,-26%
O=S(=O)(Cc1ccccc1)C(CCCc1ccccc1)S(=O)(=O)Cc1ccccc1,21µM*,23µM*,9%,-1%,-5,·
CCN(Cc1ccccc1)S(=O)(=O)c1ccc(C(=O)N(CCCN(C)C)c2nc3ccc(F)cc3s2)cc1,-7%,?,?,?,-101*,-8%
O=C(Oc1cccc2cccnc12)c1cccc([N+](=O)[O-])c1,0.73µM*,0.92µM*,?,?,-99*,11%
CCOc1ccc(OCC)c(NC(=O)C2CCCN(S(=O)(=O)c3c(C)n[nH]c3C)C2)c1 (stereo not given),-24%,-13%,3%,10%,-1,?
COc1ccc2cc(C(=O)C3CCCN(C(=O)c4cccnc4)C3)ccc2c1 (stereo not given),?,?,2%,3%,-30,6%
Cc1cccc(CN(CC(=O)N/N=C/c2cccs2)S(=O)(=O)c2ccc(Cl)cc2)c1,29µM*,?,-23%,?,-11,-9%
COc1ccc(/C=C/CN2CCC(CO)(Cc3ccccc3Cl)CC2)cc1,15µM*,?,23µM*,23µM*,-79*,4%
CC1CCN(S(=O)(=O)c2cnc(Cl)c(Br)c2)CC1,-24%,-16%,2%,14%,-65*,?
CCCCCCCCCCCCCCCCSCC(COC)COP(=O)([O-])OCC[N+](C)(C)C (stereo not given),-21%,-86%,·,·,·,·
FC(F)(F)c1cccc(-c2noc(CN3CCOCC3)n2)c1,-16%,-13%,-1%,0%,12,?
CCC(=O)N1CCN(c2ccc(NC(=O)c3ccco3)cc2Cl)CC1,-10%,8%,11%,12%,i,?
O=C(Nc1ccccc1)c1cc(C2CCCCN2S(=O)(=O)Cc2cccc(C(F)(F)F)c2)on1 (stereo not given),?,21µM*,2%,21%,-28,·
O=C(NCCc1csc2nc(-c3ccccc3F)nn12)c1ccco1,-4%,-5%,·,·,·,·
Cc1ccc(N2C(N)=C(C#N)C(c3cccnc3)C3=C2CCCC3=O)cc1 (stereo not given),?,?,3%,-1%,28,-2%
Cn1c(=O)c(CCc2ccccc2)nc2cnc(Oc3ccccc3)nc21,?,-20%,·,·,·,·
O=C(NCC1CCCO1)C(=Cc1cccc([N+](=O)[O-])c1)C(=O)NCC1CCCO1 (stereo not given),23µM*,?,16µM*,?,-110*,?
Cc1[nH]n2c(=O)c3c(nc2c1-c1ccccc1)CCC3,-24%,-15%,-15%,-21%,2,-1%
COc1ccc(-c2cc(C(=O)NC(C)c3ccccn3)c3ccccc3n2)cc1OC (stereo not given),21µM*,23µM*,-3%,0%,-15,16µM*
COc1cc(C(=O)OCC(=O)c2cc(C)n(C)c2C)cc(OC)c1OC,16µM*,26µM*,?,?,33,?
COc1ccc(C(=O)NC2CCSc3ccccc32)cc1S(=O)(=O)N1CCOCC1 (stereo not given),?,?,9%,10%,3,16%
Cc1cc(C(=O)N/N=C\c2cc(C(C)(C)C)ccc2O)n[nH]1,3.3µM*,21µM*,?,?,198,-1%
COc1cc(/C=C/C(=O)O)cc(S(=O)(=O)NCCCC(=O)O)c1OC,-3%,-7%,21%,1%,-6,13%
O=C(N/N=C/c1cccc(Oc2ccc([N+](=O)[O-])cc2[N+](=O)[O-])c1)c1cncc(Br)c1,18µM*,?,?,11µM*,-4,15%
